# A selection: hits, their analogues and other compounds. The true share with any hit is near 21%.
# Pf growth 48h = Primary qHTS for delayed death inhibitors of the malarial parasite plastid, 48 hour incubation; P. falciparum luciferase growth in erythrocytes, 48 h; Potency, µM (top dose mostly 28.7 µM), for the others: top-dose activity change, negative = inhibition, most hits filed as inhibitors; 310,000 tested, 5.9% active; note: potency is the fitted concentration of half-maximal effect; % is set by controls: 0 for no effect and ±100 for the full control effect
#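 First compound was added to culture medium, then infected red cells at 0.1% parasitemia and 2% hematocrit (final). After incubation at 37 C under 5% CO2, luciferase detection reagent was dispensed and light output recorded.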
# Shiga inhibitor = A qHTS for Small Molecule Inhibitors of Shiga Toxin | Vero cells, Shiga toxin protein synthesis inhibition reporter | 290,000 tested, 9.2% active | AID 2315, 2010 | inhibition, % at 38.7 µM; in the data active = inhibition mostly above about 28%, no sharp cut-off; inactive = mostly below about 43%; note: 0% is about no effect
# Cycloheximide cs = Cycloheximide Counterscreen for Small Molecule Inhibitors of Shiga Toxin; cell reporter, cycloheximide protein synthesis inhibition counterscreen; max response, %; 300,000 tested, 12% active; AID 2314, 2010; in the data active = max response mostly above about 13%, no sharp cut-off; inactive = mostly below about 14%; note: read at 38.3 µM for the half of the compounds with a filed dose; 0% is about no effect
# Pf growth 96h = Primary qHTS for delayed death inhibitors of the malarial parasite plastid, 96 hour incubation; Potency, µM (highest dose often 28.7 µM), for the others: at the highest dose activity change, negative = inhibition, usual class: inhibitors; P. falciparum luciferase reporter growth, 96 h; 320,000 tested, 6.9% active; note: potency is the fitted concentration of half-maximal effect; % is set by controls: 0 for no effect and ±100 for the full control effect
#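 P. falciparum expressing integrated firefly luciferase, in erythrocytes at 2% hematocrit, 0.05% parasitemia, incubated with compounds 96 h at 37 C, 5% CO2. Growth inhibition read as loss of luminescence; two-generation exposure targets delayed-death apicoplast inhibitors.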
# HCV inhibitor = qHTS Assay for Inhibitors of Hepatitis C Virus (HCV); Huh7.5.1 HCVcc-Cre infection, luciferase reporter, 44 h; Potency, µM (top dose mostly 41.8 µM), inactives show at the top dose activity change, negative = inhibition, most hits filed as inhibitors; 340,000 tested, 3.4% active; note: potency is the fitted concentration of half-maximal effect; % is set by controls: 0 for no effect and ±100 for the full control effect
#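 Infectious HCVcc-Cre (~0.5 moi) was added to cells just after compound, with cells seeded 4 h earlier at 1,000 per well. Luciferase activity after 44 h culture reported infection; substrate was incubated 15 min at room temperature before reading.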
# HCMV inh = qHTS Assay for inhibitors of the human cytomegalovirus (HCMV) | HFF cells, HCMV-luciferase reporter, 72 h; stronger effect = lower value | activity change, negative = inhibition, % at 57.5 µM | 410,000 tested, 4.5% active | AID 1259415, 2018; in the data active = activity change below about -60%; inconclusive = no clear call, values can overlap the other calls; inactive = above about -39%; note: % is set by controls: 0 for no effect and ±100 for the full control effect
#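 Luciferase read-out from HCMV-luciferase-infected HFFs (MOI 1 PFU/cell) 72 h post infection at 37C; compounds added after 16 h cell attachment; activity normalized between buffer-only basal and Salinomycin (10uM) inhibitor controls.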
# Numbers without * were called inactive; i = inactive; u = inconclusive; x = no result given; [ ] = another dose, or the depositor's remark. Unless noted, calls come from the whole dose curve; as a rule, active = well fitted inhibition curve with a large enough effect; inconclusive = small, poorly fitted or top-dose-only effect, or another doubt; inactive = no such curve, though single readings can be large or run the other way.
SMILES,Pf growth 48h,Shiga inhibitor,Cycloheximide cs,Pf growth 96h,HCV inhibitor,HCMV inh
Cc1ccc2[nH]c(C(=O)Nc3ccccc3)cc2c1,x,x,x,x,x,59
NS(=O)(=O)c1ccc(NC(=S)NC2CCCC2)cc1,1%,14,-3,4%,13%,19
Cc1ccc(S(=O)(=O)N2CCOCC(=O)NCCOCCNC(=O)COCC2)cc1,x,13,-5,x,8%,-6
COc1ccc(CN2C(=O)C(Cc3ccccc3)Nc3ncnc(N4CCc5ccccc5C4)c32)cc1 (configuration not stated),7.4µM*,x,x,5.2µM*,-22%,x
C/C(CC(=O)NC12CC3CC(CC(C3)C1)C2)=N\NC(=O)c1cnccn1,25%,20,7,u,21%,-17
CCCCn1nnnc1C(CCc1ccccc1)N1CCC(n2c(=O)[nH]c3ccccc32)CC1 (configuration not stated),x,x,x,x,x,-101*
CCC1(CC)Nc2ccccc2C(=O)N1c1ccc(NC(C)=O)cc1,53%,17,12*,77%,8%,32
CSCCC(N=C(NS(=O)(=O)c1ccccc1)c1ccccc1)C(=O)O (configuration not stated),16%,35,0,15%,13%,-28
Cc1ccc(S(=O)(=O)N(Cc2cccc(F)c2)C(=O)N2CCN(C)CC2)cc1,4%,x,x,13%,5%[8.37 µM],1
CCOc1ccc(N(CC(=O)NCc2cccnc2)S(=O)(=O)c2ccc(F)cc2)cc1,-15%,-2,-2,31%,18%,112
CN(CC[C@@H](Oc1ccc(C(F)(F)F)cc1)c1ccccc1)CC(=O)O,x,-6,-5,x,x,x
Cc1ccc(S(=O)(=O)CCC(=O)OCC(=O)N(Cc2ccccc2)C(C)C)cc1,-1%,x,x,25%,10%,-34
CCCCCNC(=O)c1ccc2c(=O)n(CCc3ccccc3)c(=O)[nH]c2c1,x,x,x,x,x,0
CCCOC(=O)c1ccc(NC(=O)c2cc(OC)c(OC)c(OC)c2Br)cc1,-16%,-5,-3,11%,7.1µM*,25
Cc1ccc(C(=O)NCC(c2ccco2)S(=O)(=O)c2cccs2)cc1C (configuration not stated),x,x,x,x,x,28
CC1Cc2ccccc2N1C(=O)C1CCN(S(=O)(=O)c2cccs2)CC1 (configuration not stated),-27%,-11,9,0.93µM*,15%,u
CCOC(=O)c1c(-c2ccc(C)cc2C)csc1NC(=O)c1ccccc1Cl,x,x,x,x,x,-5
CN(CCCC[C@H](CNCc1ccc(-c2ccccc2)cc1)N1C[C@H](c2ccccc2)N(CCc2ccc(Cl)c(Cl)c2)C(=O)C1=O)Cc1ccc(-c2ccccc2)cc1,u,-10,-1,3.7µM*,x,x
O=C(Nc1cccc(S(=O)(=O)NC2=NCCC2)c1)c1cnc(Cl)c(Cl)c1,u,x,x,u,u,-16
Cc1cc(Br)c(NC(=O)CN(C)CCOc2ccccc2)c(Br)c1,36%,24,11*,-14%,u,-26
Cc1oc2c(CN3CCCC(C)C3)c(O)ccc2c(=O)c1-c1ccccc1 (configuration not stated),6.6µM*,-11,4,8.3µM*,3%,-32
Cc1ccc(S(=O)(=O)Cc2nc(-c3ccc(C(=O)NCc4ccccc4)cc3)oc2C)cc1,x,x,x,x,x,16
COc1ccc2c(CNCCc3ccc(SC)cc3)c(C(=O)O)n(Cc3ccc(F)cc3)c2c1,x,x,x,x,x,-74*
Cn1c(=O)c2c(-c3ccc(Cl)cc3)ccnc2n(C)c1=O,x,x,x,x,x,-5
Cc1ccc(CC(=O)CCc2ccccc2)cc1,25%,x,x,64%,10%,0
SMILES,Pf growth 48h,Shiga inhibitor,Cycloheximide cs,Pf growth 96h,HCV inhibitor,HCMV inh
COC(=O)c1coc(-c2ccc(OC)cc2)c1C(=O)OC,x,71,43*,120%,u,-4
O=C(N/C(=C\c1cccs1)C(=O)N1CCCCCC1)c1ccccc1,u,-17,-1,9.3µM*,25%,17
CC(C)Sc1nc2c(c(=O)[nH]c(=O)n2C)n1CC(O)COc1ccccc1 (configuration not stated),24%,-17,-4,5%,5%,u
C/C(CC(=O)Nc1ccc2ccccc2c1)=N\NC(=O)c1cnccn1,u,52*,29*,49%,5%,7
CCC(C)(C(=O)NC1CCCCC1)N(C(=O)CC1NC(=O)NC1=O)c1c(C)n(C)n(-c2ccccc2)c1=O (configuration not stated),i,22,-3,-7%,21%,16
CCc1nnc(NC(=O)c2c(C)nn(-c3ccccc3)c2Cl)s1,1%,31,42*,u,9%,-7
CCC(C(=O)Nc1ccc(C(C)=O)cc1)n1c(C)c2cnn(-c3ccccc3)c(=O)c2c1C (configuration not stated),x,x,x,x,x,-3
CCCOC(=O)/C(=C\C=C\c1ccco1)NC(=O)c1ccccc1,-12%,115*,51*,57%,1%,u
O=C(Nc1ccccc1)OCCN1CCN(Cc2ccccc2)CCC1=O,31%,-11,5,18%,-8%,-11
CC(=O)c1cccc(NC(=O)Nc2ccc3c(c2)CCC3)c1,37%,41*,35*,28%,-16%,5
C[C@H](O)[C@@H]1CN2CCc3c([nH]c4ccc(-c5ccc6c(c5)OCO6)cc34)[C@@H]2C[C@@H]1N(C)C(=O)Nc1ccc(F)cc1,x,x,x,x,x,-102*
O=C(c1cccc2ccccc12)C1CCCN(C(=O)CCc2cnccn2)C1 (configuration not stated),-18%,14,15*,u,-19%,-2
COc1cc(C(=O)OCC(=O)N2c3ccccc3NC(=O)C2(C)C)ccc1OCC(C)C,u,x,x,u,6.3µM*,-12
O=C(NC1CCCCC1)NS(=O)(=O)c1ccc2c(c1)CCC2,x,x,x,x,23%,-7
Cc1ccc(CC(NC(=O)c2ccccc2)C(=O)N2CCCC2C(=O)O)cc1 (configuration not stated),-8%,-4,-2,1%,17%,-107*
Brc1ccc(-c2nnc(-c3ccc4c(c3)OCO4)o2)o1,198%,111*,35*,13%,18%,75
COc1ccc(C(=O)OCC(=O)NCCCc2ccccc2)cc1[N+](=O)[O-],15%,12,5,22%,1%,-6
Cc1nc2cc(-c3ccsc3-n3c(C)ccc3C)[nH]n2c(=O)c1Cl,x,-1,-4,15µM*,20%,-12
CCOc1ccccc1NC(=O)c1sc2nc(C)nc(N3CCOCC3)c2c1C,u,-8,-4,-7%,u,-30
CCCCOc1cccc(/C=C(\C#N)C(=O)NC2CC2)c1,0%,5,8,83%,-6%,13
CCN(CC)CCCNC(=O)c1oc2ccc(S(=O)(=O)N3CC(C)CC(C)C3)cc2c1C (configuration not stated),u,15,-7,1%,22µM*,-98*
